# Experimental data as given in PubChem BioAssay.
# Molecular target: Streptavidin (Streptomyces avidinii) (UniProt P22629)
# Experiment: streptavidin binders on small-molecule microarray, primary screen, artefact control for SMM compound annotation, biophysical, 635/667 nm fluorescence (AID 1147);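 also: signal reflects streptavidin binding to arrayed compounds as a control protein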
# Conditions: streptavidin binding, higher = more signal
# Chain of Streptavidin (Streptomyces avidinii) (P22629 whole entry, looked up): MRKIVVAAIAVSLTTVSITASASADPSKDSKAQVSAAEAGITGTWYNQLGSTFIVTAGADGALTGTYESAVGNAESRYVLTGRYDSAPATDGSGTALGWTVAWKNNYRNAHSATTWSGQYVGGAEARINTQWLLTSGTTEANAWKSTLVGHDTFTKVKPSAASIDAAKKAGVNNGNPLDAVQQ
row,Compound,composite z-score
1,CCCCN1CC=CC23O[C@@H]4C=CCOC(=O)[C@@H]4[C@H]2C(=O)N(CCO)[C@@H]3C1=O (stereo partly drawn),-0.94
2,C=CC[C@@]12N=C(c3ccc(OCCCO)cc3)O[C@@H]1c1ccccc1N(Cc1ccccc1)C2=O,0.25
3,COCCOC(=O)N1C(=O)[C@@]2(c3cc(C#CCC(C(=O)OC)C(=O)OC)ccc31)[C@H](C(N)=O)[C@H]1C(=O)O[C@H](c3ccccc3)[C@H](c3ccccc3)N1[C@@H]2c1ccc(OCCO)cc1,0.528
4,CCOC(=O)C1=C(C(=O)OCC)N(S(=O)(=O)CC[Si](C)(C)C)[C@H](c2ccccc2)CC1,0.955
5,COC(=O)C1=CC(CCCO)=CC(c2ccc(CN3CCCC3)cc2)N(Cc2sc3ccccc3c2Cl)C=C1C(=O)OC (stereo not drawn),1.85
6,C=CCNC(=O)[C@@H]1[C@H]2C(=O)O[C@H](c3ccccc3)[C@H](c3ccccc3)N2[C@H](c2ccc(O)cc2)[C@@]12C(=O)Nc1ccc(C#CC3(O)CCCCCC3)cc12,-0.932
7,NC(=O)NCC#Cc1ccc2c(c1)[C@]1(C(=O)N2)[C@H](C(=O)Nc2nc3ccccc3s2)[C@H]2C(=O)O[C@H](c3ccccc3)[C@H](c3ccccc3)N2[C@@H]1c1ccc(OCCO)cc1,1.11
8,COCCOC(=O)N1C(=O)[C@@]2(c3cc(C#CC4(O)CCCCCC4)ccc31)[C@H](c1ccccc1OCCO)N1[C@H](c3ccccc3)[C@H](c3ccccc3)OC(=O)[C@H]1[C@@H]2C(=O)N1CCCCCCC1,1.64
9,COCCOC(=O)N1C(=O)[C@@]2(c3cc(C#CCCO)ccc31)[C@H](C(=O)N1CCc3cc(OC)c(OC)cc3C1)[C@H]1C(=O)O[C@H](c3ccccc3)[C@H](c3ccccc3)N1[C@@H]2c1ccccc1OCCO,0.587
10,[N-]=[N+]=NCc1ccccc1[C@H]1OC(c2ccc(OCCCO)cc2)=N[C@@]1(Cc1ccccc1)C(=O)N1CCOCC1,1.08
11,C=CCOC(=O)[C@H]1[C@@H]2C(=O)O[C@@H](c3ccccc3)[C@@H](c3ccccc3)N2[C@@H](c2ccc(OCCOC(=O)[C@@H]3C[C@@H]4C(=O)N[C@@H](CC(C)C)C(=O)N4[C@@H]3c3ccc(O)cc3)cc2)[C@]12C(=O)Nc1ccc(I)cc12,0.149
12,COCCOC(=O)N1C(=O)[C@@]2(c3cc(C#CCC(C(=O)OC)C(=O)OC)ccc31)[C@H](C(=O)N1CCc3cc(OC)c(OC)cc3C1)[C@H]1C(=O)O[C@H](c3ccccc3)[C@H](c3ccccc3)N1[C@@H]2c1ccc(O)cc1,0.286
13,O=C1c2ccccc2[C@@]2(Cc3ccccc3N(Cc3ccccc3)C2=O)[C@H](c2ccc(CO)cc2)N1Cc1ccccc1,-0.0807
14,CN(C)CCCC[C@@H]1NC(=O)[C@@H]2C[C@H](C(=O)NCCCCCCNC(=O)CS)[C@H](c3cccc(OCCO)c3)N2C1=O,-0.149
15,CCCC[C@H]1OB(O)C[C@H]2C1=C(COC)C[C@H]1C(=O)C=CC(=O)[C@H]12,-0.045
16,C=C(/C(=C/C[C@@H](OC(C)=O)c1ccccc1OCCO)c1cc(C(=O)OC)ccc1OC)C(C)C,-0.576
17,C=C(CCCC)/C(=C/C[C@H](OC(C)=O)c1cccc(OCCO)c1)c1cc(C(=O)OC)ccc1OC,-0.77
18,CN(C)CCCC[C@@H]1NC(=O)[C@@H]2C[C@H](C(=O)NCc3ccc(F)cc3)[C@H](c3ccc(O)cc3)N2C1=O,-0.574
19,C=CCNC(=O)[C@@H]1[C@H]2C(=O)O[C@H](c3ccccc3)[C@H](c3ccccc3)N2[C@H](c2ccccc2OCCO)[C@@]12C(=O)N(C(=O)OCCOC)c1ccc(C#CCCO)cc12,0.284
20,C=CCC(OC(C)=O)[C@@H]1[C@@H](N(Cc2cc3ccccc3o2)C(=O)c2ccc(-c3ccccc3)cc2)c2cc(OCCCO)ccc2N1C(=O)c1ccc2ccccc2n1 (stereo partly drawn),0.378
21,COc1ccc(C#Cc2ccc3c(c2)[C@]2(C(=O)N3)[C@H](C(=O)Nc3nc4ccccc4s3)[C@H]3C(=O)O[C@H](c4ccccc4)[C@H](c4ccccc4)N3[C@@H]2c2ccc(OCCO)cc2)cc1,1.57
22,C=CCC(OC(C)=O)[C@@H]1[C@@H](N(Cc2cc3ccccc3o2)C(=O)Cc2ccc(OC)cc2)c2cc(OCCCO)ccc2N1C(=O)Cc1ccc(OC)cc1 (stereo partly drawn),-0.213
23,COCCOC(=O)N1C(=O)[C@@]2(c3cc(C#CC4(O)CCCCCC4)ccc31)[C@H](C(=O)NC[C@H](O)c1ccccc1)[C@H]1C(=O)O[C@H](c3ccccc3)[C@H](c3ccccc3)N1[C@@H]2c1ccc(O)cc1,0.315
